Compounds without any hit were thinned out: in the full panel of roughly 83,000, 20% have a hit.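 Growth was measured after 48 h exposure to one concentration of compound in 96-well plates. Values under 10 count as active.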 Activity calls are given as the source filed them.
test system: UACC-62 melanoma; experiment: NCI-60 one-dose screen, 48 h (100 = growth as untreated, 0 = no growth, -100 = all killed); details: 10 µM unless noted

SMILES	growth
COc1cc2cc(Oc3ccc(NC(=O)Nc4ccc(Cl)c(C(F)(F)F)c4)cc3)c(C)nc2cc1OCCN1CCCCC1	72.6% (inactive)
CN1CCN(c2ccc3nc(-c4ccc5nc(-c6ccc(C(F)(F)F)cc6)[nH]c5c4)[nH]c3c2)CC1	67.5% (inactive)
Cc1c(C(=O)Nc2nc(-c3ccccc3)cs2)nnn1-c1ccccc1Br	39.4% [50 µM] (inactive)
Clc1ccc(Nc2nc(Nc3ccccc3)nc(Nc3ccc(-c4cc(-c5ccc(Cl)cc5)on4)cc3)n2)cc1	53.3% (inactive)
C=C1CC[C@@H]2[C@@](C)(CCC[C@]2(C)C(=O)O)[C@@H]1CC[C@H](CO)CCO	99.2% (inactive)
COC(=O)CCC(=O)c1ccccc1	104% (inactive)
COc1ncnc2c1ncn2C/C(Br)=C(\Br)CCl	57.3% (inactive)
CN1CCC(OC2c3ccccc3CCc3ccccc32)CC1	98.4% (inactive)
O=[N+]([O-])c1ccc(C=C2C(Cl)=C(Cl)C(Cl)=C2Cl)cc1	71.7% (inactive)
COc1ccc(OC)c(/C=C2\Oc3cc(O)ccc3C2=O)c1	89% (inactive)
COC(=O)[C@@]12CC[C@@H](C)[C@]3(C[C@@H](c4ccoc4)OC3=O)[C@H]1CC[C@@H]1O[C@@]12C	95.1% (inactive)
COc1ccc(-c2nc3sc(C)cn3c2/C=C/C(=O)c2cc(OC)c(OC)c(OC)c2)cc1	36.7% (inactive)
C=CC(=O)N1CC2(CC(n3nc(-c4ccc(Oc5ccccc5)cc4)c4c(N)ncnc43)C2)C1	7.95% (active)
Cc1cc(=O)c2c(C)ccc(C)c2[nH]1	96.4% (inactive)

Source: PubChem BioAssay (NCI)
